Experimental data reported in ChEMBL document CHEMBL2218924, “A broad activity screen in support of a chemogenomic map for kinase signalling research and drug discovery” (Biochem J, 2013).

The molecules below were run against Mitogen-activated protein kinase 14 (Homo sapiens) (UniProt Q16539). Conditions: at 1 µM.
Sequence of Mitogen-activated protein kinase 14 (Homo sapiens) (Q16539 whole entry): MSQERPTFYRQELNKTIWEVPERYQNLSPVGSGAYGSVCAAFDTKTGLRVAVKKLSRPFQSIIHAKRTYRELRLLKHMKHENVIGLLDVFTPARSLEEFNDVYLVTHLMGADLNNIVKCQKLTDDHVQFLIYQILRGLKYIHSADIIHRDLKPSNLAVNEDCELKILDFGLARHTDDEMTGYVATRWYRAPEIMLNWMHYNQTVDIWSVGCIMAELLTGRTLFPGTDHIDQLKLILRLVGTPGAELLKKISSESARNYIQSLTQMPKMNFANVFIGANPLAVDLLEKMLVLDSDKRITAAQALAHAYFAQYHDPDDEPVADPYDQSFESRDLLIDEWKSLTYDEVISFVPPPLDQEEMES

SMILES	residual activity [%]
O=c1c(-c2ccc(F)cc2)c(-c2ccncc2)[nH]n1-c1ccc(Cl)cc1	3
O=C1NC(=O)C(c2cn(CCCn3ccnc3)c3ccccc23)=C1Nc1ccccc1	62
COc1cc2c(cc1OC)-c1n[nH]c(Nc3cccc(F)c3)c1C2	69
Fc1ccc(-c2nc3n(c2-c2ccncc2)CCS3)cc1	16
O=C(O)/C=C/c1cc(Br)c(Br)c(Br)c1Br	77
NC(=O)c1ccc(-c2nc(-c3ccc4c(c3)OCCO4)c(-c3ccccn3)[nH]2)cc1	77
Cc1cc(C)c(/C=C2\C(=O)Nc3ccccc32)[nH]1	79
O=C(c1ccccc1)c1ccc(N2CCOCC2)cc1O	79
COc1ccc(-c2cnc3c(-c4ccsc4)cnn3c2)cc1	81
CC(C)N(CCC(=O)c1ccc2ccccc2c1)Cc1ccccc1	81
CCN(CC)CCNC(=O)c1c(C)[nH]c(/C=C2\C(=O)Nc3ccc(Cl)cc32)c1C	82
O=c1cc(N2CCNCC2)oc2c(-c3ccccc3)cccc12	101
O=C1NC(=O)C(c2c[nH]c3ccccc23)=C1c1c[nH]c2ccccc12	98
N#C/C(=C1/Nc2ccccc2S1)c1ccnc(NCCc2cccnc2)n1	76
CN(C)S(=O)(=O)c1ccc2c(c1)/C(=C/c1cc3c([nH]1)CCCC3)C(=O)N2	87
O=C1NC(=O)C(c2cn(CCCO)c3ncccc23)=C1c1cnccn1	82

The molecules below were run against Mitogen-activated protein kinase 14 (Homo sapiens) (UniProt Q16539). Conditions: at 10 µM.

SMILES	residual activity [%]
O=c1c(-c2ccc(F)cc2)c(-c2ccncc2)[nH]n1-c1ccc(Cl)cc1	0
O=C1NC(=O)C(c2cn(CCCn3ccnc3)c3ccccc23)=C1Nc1ccccc1	78
COc1cc2c(cc1OC)-c1n[nH]c(Nc3cccc(F)c3)c1C2	44
Fc1ccc(-c2nc3n(c2-c2ccncc2)CCS3)cc1	3
O=C(O)/C=C/c1cc(Br)c(Br)c(Br)c1Br	90
NC(=O)c1ccc(-c2nc(-c3ccc4c(c3)OCCO4)c(-c3ccccn3)[nH]2)cc1	37
O=C1Nc2ccccc2/C1=C\c1c(Cl)[nH]c2ccccc12	45
COc1ccc(COc2ccc(Cc3cnc(N)nc3N)cc2OC)cc1	99
Cc1cc(C)c(/C=C2\C(=O)Nc3ccccc32)[nH]1	98
O=C(c1ccccc1)c1ccc(N2CCOCC2)cc1O	83
CC(C)N(CCC(=O)c1ccc2ccccc2c1)Cc1ccccc1	79
CCN(CC)CCNC(=O)c1c(C)[nH]c(/C=C2\C(=O)Nc3ccc(Cl)cc32)c1C	52
O=c1cc(N2CCNCC2)oc2c(-c3ccccc3)cccc12	98
O=C1NC(=O)C(c2c[nH]c3ccccc23)=C1c1c[nH]c2ccccc12	73
N#C/C(=C1/Nc2ccccc2S1)c1ccnc(NCCc2cccnc2)n1	41
CN(C)S(=O)(=O)c1ccc2c(c1)/C(=C/c1cc3c([nH]1)CCCC3)C(=O)N2	86
O=C1NC(=O)C(c2cn(CCCO)c3ncccc23)=C1c1cnccn1	92
